Experiments:
MAP4K4 = test system: MAP4K4; parameters: species or system human, MV4-11 + K-562 + COLO205 + SK-N-BE2 + OVCAR-8; conditions: read-out: apparent Kd; compound concentrations: 100 nM and 1000 nM (sheet 'Samples'), CATDS: 1.6227318274317299E-2; n = 1
T10 = test system: T1, T10; parameters: species or system human, MV4-11 + K-562 + COLO205 + SK-N-BE2 + OVCAR-8; conditions: read-out: apparent Kd; compound concentrations:100 nM and 1000 nM (sheet 'Samples'); n = 1
T1 construct: gene NAT10

SMILES | potency estimated from few doses (MAP4K4) | potency estimated from few doses (T10)
NS(=O)(=O)c1ccc(NC=C2C(=O)Nc3ccc4ncsc4c32)cc1 [GW589933X] | 2140 nM | 
Cc1cccc(-c2cc(-c3c[nH]nc3-c3ccccn3)ccn2)c1 [GW679395X] |  | 1940 nM
